The results in this text go back to PubChem BioAssay (NCATS).

Inconclusive results are not listed. Calls of active or inactive are those of the source. Unless noted, the call rests on the fitted dose curve; in most records, active means well fitted curve in the direction sought with a large enough effect; inconclusive means small, poorly fitted or top-dose-only effect, or another doubt; inactive means no such curve, though single readings can be large; an effect the other way counts as inactive or inconclusive.

The target in assay [1] is Atrial natriuretic peptide receptor 2 (Homo sapiens) (UniProt P20594). The experiment in a line: Natriuretic polypeptide receptor (hNpr2) antagonism - Pilot subtype selectivity assay (AID 1347050; calls by dose curve). Summed up:
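cGMP-sensor HEK293/hNpr2 cells; 2% GloSensor reagent 2 h RT; compounds 30 min; baseline luminescence read; 1 nM hNppC agonist 20 min RT; final luminescence read by CCD camera. Antagonism = reduced post-agonist signal.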

Assay [2] is described as follows: NS1 protein of Zika virus - qHTS assay to identify small molecule inhibitors in human HEK 293 cells (AID 1347053). Further: series mostly up to about 46 µM; nearly all actives have a fitted effect of over 55% in size. Summed up: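 HEK 293 cells pretreated with compound for 1 h, then infected with ZIKV MR766 (MOI 0.5) for 24 h at 37 C. NS1 detected by TR-FRET with two anti-NS1 antibodies; normalized to uninfected (0%) and infected (100%) wells.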
(In general: Quantitative high-throughput screening tests each substance at several concentrations.)

Assay [3] concerns the target T1, Tyrosine-protein phosphatase non-receptor type substrate 1 (Homo sapiens) + Leukocyte surface antigen CD47 (Homo sapiens) (UniProt P78324+Q08722). The experiment in a line: CD47-SIRPalpha protein protein interaction - LANCE assay qHTS validation (AID 1347057; active means well fitted curve in the direction sought with a large enough effect in the signal ratio, with a control signal flat, not every such curve was filed as active; the % refers to the signal ratio; further: potency means the concentration at half of the fitted maximal effect). The essentials: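 First, His-tagged CD47 and Eu-labelled anti-His antibody met the compound for 30 min; next, site-specifically biotinylated SIRPalpha was added for 30 min; finally streptavidin-APC was added before reading the TR-FRET ratio.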
In general terms: TR-FRET usually uses a lanthanide donor and a delayed reading to cut background.

In assay [4] the target is T1, Tyrosine-protein phosphatase non-receptor type substrate 1 (Homo sapiens) + Leukocyte surface antigen CD47 (Homo sapiens). The experiment in a line: CD47-SIRPalpha protein protein interaction - Alpha assay qHTS validation (AID 1347059).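 Further: bead proximity luminescence from CD47 binding SIRPalpha after compound preincubation with SIRPalpha.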 The essentials:
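Soluble extracellular domains: Avi-tag biotinylated SIRPalpha (25 nM) preincubated 30 min RT with compound, then 6His-CD47 (12.5 nM) 30 min; Ni-NTA acceptor and streptavidin donor beads (10 ug/mL) 30 min, AlphaScreen read. PBS pH 7.4, 0.05% IGEPAL.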

Assay [5] has as its target Parathyroid hormone/parathyroid hormone-related peptide receptor (Homo sapiens) (UniProt Q03431). Briefly: qHTS for PTHR1 Agonists: Optimization Screen against the NCGC LOPAC library (AID 1347079).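 Further: GloSensor cAMP luminescence in HEK-293 GP2 cells expressing human PTHR1 with IBMX.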 The essentials:
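Agonist readout: GloSensor cAMP luminescence, read after 15 min at room temperature. HEK-293-derived GP2 line carries PTHR1; compounds tested as a titration for 1 hr at 37C in presence of IBMX. M-PTH (1-15) served as control.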

Assay [6] deals with T1, Tyrosine-protein phosphatase non-receptor type substrate 1 (Homo sapiens) + Leukocyte surface antigen CD47 (Homo sapiens). Briefly: CD47-SIRPalpha protein protein interaction - HTRF assay qHTS validation (AID 1347058; active means well fitted curve in the direction sought with a large enough effect in the signal ratio, not every such curve was filed as active; the % refers to the signal ratio; further: series mostly up to about 38 µM). Summed up: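 TR-FRET read (Ch1/Ch2 ratio) of soluble extracellular CD47 and Avi-biotinylated SIRPalpha domains in PBS pH 7.4 with 0.05% IGEPAL; 7-point compound titration. Sequential 30 min room-temperature steps; non-biotinylated SIRPalpha as control inhibitor.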

Sequence of Atrial natriuretic peptide receptor 2 (Homo sapiens) (P20594 whole entry, looked up): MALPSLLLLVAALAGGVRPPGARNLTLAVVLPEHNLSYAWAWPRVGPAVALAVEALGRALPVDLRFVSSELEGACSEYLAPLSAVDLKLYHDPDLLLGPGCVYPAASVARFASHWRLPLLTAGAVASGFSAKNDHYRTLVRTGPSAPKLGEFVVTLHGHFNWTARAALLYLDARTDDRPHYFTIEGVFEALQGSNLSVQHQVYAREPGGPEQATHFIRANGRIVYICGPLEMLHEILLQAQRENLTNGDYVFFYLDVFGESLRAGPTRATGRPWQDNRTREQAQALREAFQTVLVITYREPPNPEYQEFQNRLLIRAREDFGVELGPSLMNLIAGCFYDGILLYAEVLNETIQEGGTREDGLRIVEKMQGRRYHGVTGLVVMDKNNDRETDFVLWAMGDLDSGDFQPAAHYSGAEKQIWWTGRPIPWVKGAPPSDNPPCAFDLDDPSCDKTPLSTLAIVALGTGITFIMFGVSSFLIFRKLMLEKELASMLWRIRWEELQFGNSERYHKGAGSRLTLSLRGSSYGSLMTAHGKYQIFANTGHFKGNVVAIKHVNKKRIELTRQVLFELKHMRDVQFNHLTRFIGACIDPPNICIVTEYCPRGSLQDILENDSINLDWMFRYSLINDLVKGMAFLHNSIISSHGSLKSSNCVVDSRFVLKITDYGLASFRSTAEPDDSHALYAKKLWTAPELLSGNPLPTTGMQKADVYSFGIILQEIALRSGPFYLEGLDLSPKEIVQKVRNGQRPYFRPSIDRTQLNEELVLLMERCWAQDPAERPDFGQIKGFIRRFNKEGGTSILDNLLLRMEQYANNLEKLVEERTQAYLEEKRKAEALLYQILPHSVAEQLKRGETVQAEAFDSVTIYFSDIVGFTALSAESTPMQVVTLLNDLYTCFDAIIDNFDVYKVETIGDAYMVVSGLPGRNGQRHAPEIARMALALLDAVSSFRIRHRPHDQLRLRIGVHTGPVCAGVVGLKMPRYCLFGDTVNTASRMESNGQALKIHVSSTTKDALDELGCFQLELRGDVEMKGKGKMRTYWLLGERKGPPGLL
T1 sequence (P78324 whole entry, looked up): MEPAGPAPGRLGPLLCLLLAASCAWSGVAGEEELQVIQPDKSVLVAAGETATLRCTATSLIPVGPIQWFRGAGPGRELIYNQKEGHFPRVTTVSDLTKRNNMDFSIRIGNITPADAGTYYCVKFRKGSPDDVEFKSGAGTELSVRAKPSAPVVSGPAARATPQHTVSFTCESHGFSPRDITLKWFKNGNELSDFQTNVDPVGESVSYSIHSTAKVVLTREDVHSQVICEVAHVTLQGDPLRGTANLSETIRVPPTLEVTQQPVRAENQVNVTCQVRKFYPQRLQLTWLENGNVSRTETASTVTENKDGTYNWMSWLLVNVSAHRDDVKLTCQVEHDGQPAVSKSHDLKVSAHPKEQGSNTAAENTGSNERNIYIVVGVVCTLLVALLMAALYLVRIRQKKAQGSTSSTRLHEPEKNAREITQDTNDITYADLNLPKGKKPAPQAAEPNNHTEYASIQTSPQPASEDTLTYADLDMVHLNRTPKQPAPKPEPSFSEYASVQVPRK
T1 sequence (Q08722 whole entry, looked up): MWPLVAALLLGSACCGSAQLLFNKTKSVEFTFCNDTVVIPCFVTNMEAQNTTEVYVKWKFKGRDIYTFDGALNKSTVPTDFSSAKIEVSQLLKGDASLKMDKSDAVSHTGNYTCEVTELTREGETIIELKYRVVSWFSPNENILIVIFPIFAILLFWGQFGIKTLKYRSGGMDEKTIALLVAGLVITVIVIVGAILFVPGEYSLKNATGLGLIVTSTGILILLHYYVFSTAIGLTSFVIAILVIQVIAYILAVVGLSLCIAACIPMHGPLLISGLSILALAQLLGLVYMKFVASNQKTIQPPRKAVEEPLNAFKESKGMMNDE
Sequence of Parathyroid hormone/parathyroid hormone-related peptide receptor (Homo sapiens) (Q03431 whole entry, looked up): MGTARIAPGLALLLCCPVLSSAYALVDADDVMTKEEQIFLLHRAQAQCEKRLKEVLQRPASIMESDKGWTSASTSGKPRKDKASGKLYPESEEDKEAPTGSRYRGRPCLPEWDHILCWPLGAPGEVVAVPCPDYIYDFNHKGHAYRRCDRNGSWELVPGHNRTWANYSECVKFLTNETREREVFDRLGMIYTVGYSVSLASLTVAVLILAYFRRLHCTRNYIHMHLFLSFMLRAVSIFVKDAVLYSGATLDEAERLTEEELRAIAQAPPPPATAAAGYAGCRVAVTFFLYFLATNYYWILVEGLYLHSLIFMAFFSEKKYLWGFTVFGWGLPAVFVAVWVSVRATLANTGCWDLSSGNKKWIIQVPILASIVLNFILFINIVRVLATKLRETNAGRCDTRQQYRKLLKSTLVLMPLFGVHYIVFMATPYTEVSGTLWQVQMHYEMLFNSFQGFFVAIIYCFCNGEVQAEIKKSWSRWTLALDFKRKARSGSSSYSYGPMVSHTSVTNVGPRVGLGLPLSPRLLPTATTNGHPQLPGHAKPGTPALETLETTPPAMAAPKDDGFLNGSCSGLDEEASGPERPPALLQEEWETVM

`COc1cccc(OC)c1OCCNCC1COc2ccccc2O1` (stereo not given): the Potency result in assay [1], in assay [2], in assay [3], in assay [4] and in assay [5] was “inactive” in each case.
In the case of `CCCCC/C=C\CC(O)/C=C/c1cccc(CC(O)CCCCO)n1` (stereo not given), the Potency entry in assay [1] and in assay [5] was “inactive” each time.
As for `OCC1O[C@H]([S-])[C@H](O)[C@@H](O)[C@@H]1O.[Au+]` (stereo not given in full), the Potency entry in assay [1] and in assay [5] was “inactive” throughout. Moreover, the Potency in assay [3] was 5.85 µM (active).
Consider `O=c1[nH]c2cc(C(F)(F)F)ccc2n1-c1cc(C(F)(F)F)ccc1O`, for which the Potency result in assay [1], in assay [2], in assay [3], in assay [4] and in assay [5] was “inactive” in each case. Besides, the outcome in assay [6] was inactive.
On to `Nc1ccn([C@@H]2O[C@H](CO)[C@@H](O)[C@@H]2O)c(=O)n1`, for which the Potency result in assay [2] was “inactive”.
With `CC(C)(NS(=O)(=O)c1ccc(Oc2ccc(F)cc2)cc1)C(=O)NO`, the Potency entry in assay [2], in assay [3] and in assay [4] was “inactive” throughout. For the same compound, in assay [6], the result was inactive.
In the case of `CCCC(CCC)C(=O)OC1CC2CCC(C1)[N+]2(C)C` (stereo not given), the Potency entry in assay [2], in assay [3] and in assay [4] was “inactive” throughout. Further, the result in assay [6] was inactive.
Take `CCNC(=O)[C@H]1O[C@@H](n2cnc3c(N)nc(NCCc4ccc(CCC(=O)O)cc4)nc32)[C@H](O)C1O` (stereo not given in full): the Potency entry in assay [2], in assay [3] and in assay [4] was “inactive” throughout. Besides, the result in assay [6] was inactive.
On to `NC(=O)C(=O)O`, for which the Potency result in assay [1], in assay [2], in assay [3], in assay [4] and in assay [5] was “inactive” each time. Moreover, the result in assay [6] was inactive.
In the case of `CCC(CO)Nc1nc(NCc2ccccc2)c2ncn(C(C)C)c2n1` (stereo not given), the Potency entry in assay [2] is “inactive”.
Consider `OC[C@H]1O[C@@H](n2cnc3c(Nc4ccccc4)ncnc32)[C@H](O)[C@@H]1O`, for which the Potency entry in assay [1] and in assay [5] was “inactive” in each case.
As for `CN[C@H](CC(C)C)C(=O)N[C@H]1C(=O)N[C@@H](CC(N)=O)C(=O)N[C@H]2C(=O)N[C@H]3C(=O)N[C@H](C(=O)N[C@H](C(=O)O)c4cc(O)cc(O)c4-c4cc3ccc4O)[C@H](O)c3ccc(c(Cl)c3)Oc3cc2cc(c3O[C@@H]2O[C@H](CO)[C@@H](O)[C@H](O)[C@H]2O[C@H]2C[C@](C)(N)[C@H](O)[C@H](C)O2)Oc2ccc(cc2Cl)[C@H]1O`, the Potency entry in assay [2], in assay [3] and in assay [4] was “inactive” throughout. In assay [6], the result was inactive.
As for `Nc1nc2ccc(Cl)cc2n2c(-c3ccccc3)nnc12`, the Potency result in assay [2], in assay [3] and in assay [4] was “inactive” each time. Also, the outcome in assay [6] was inactive.
With `O=c1[nH]c2cc([N+](=O)[O-])c([N+](=O)[O-])cc2[nH]c1=O`, the Potency entry in assay [1], in assay [2], in assay [3], in assay [4] and in assay [5] was “inactive” throughout.
Turning to `Nc1nc2c(ncn2[C@@H]2O[C@H](CO)[C@@H](O)[C@@H]2O)c(=O)[nH]1`, the Potency entry in assay [2], in assay [3] and in assay [4] was “inactive” in each case. In addition, the outcome in assay [6] was inactive.
Take `CCCCCCCC/C=C\CCCCCCCC(=O)NCCO`: the Potency result in assay [1], in assay [2], in assay [3], in assay [4] and in assay [5] was “inactive” each time. Besides, the outcome in assay [6] was inactive.
In the case of `COCCOc1cc2ncnc(Cl)c2cc1OCCOC`, the Potency result in assay [2], in assay [3] and in assay [4] was “inactive” throughout. Further, the result in assay [6] was inactive.
As for `O=C(O)CNC(=O)C(CS)Cc1ccccc1` (stereo not given), the Potency entry in assay [1], in assay [2], in assay [3], in assay [4] and in assay [5] was “inactive” each time. Also, the outcome in assay [6] was inactive.
For `CCCCCCCCCCCCCCCCCC(=O)OC(CC(=O)O)C[N+](C)(C)C` (stereo not given), the Potency entry in assay [1], in assay [2], in assay [3], in assay [4] and in assay [5] was “inactive” each time. Moreover, the outcome in assay [6] was inactive.
Turning to `C[C@@H](NC(=O)/C(C#N)=C/c1ccc(O)c(O)c1)c1ccccc1`, the Potency result in assay [1] and in assay [5] was “inactive” throughout.
For the compound `NCCCCCCCCCCN`, the Potency entry in assay [1], in assay [2], in assay [3], in assay [4] and in assay [5] was “inactive” in each case. Further, in assay [6], the outcome was inactive.
With `Clc1ccc(N2CCN(Cc3cc4ccccn4n3)CC2)cc1`, the Potency entry in assay [1], in assay [2], in assay [3], in assay [4] and in assay [5] was “inactive” throughout. In assay [6], the outcome was inactive.
Take `O=C(CCSCc1ccco1)NNC(=O)N1Cc2ccccc2Oc2ccc(Cl)cc21`: the Potency entry in assay [2], in assay [3] and in assay [4] was “inactive” in each case. In addition, in assay [6], the result was inactive.
For the compound `Nc1nc(SCc2ccc([N+](=O)[O-])cc2)c2ncn([C@@H]3O[C@H](CO)[C@@H](O)[C@H]3O)c2n1`, the Potency entry in assay [1], in assay [2], in assay [3], in assay [4] and in assay [5] was “inactive” in each case.
